Screening results from PubChem.
Only a selection was taken, and hits are over-represented in it overall.
Shiga toxin inh = Shiga toxin inhibition; Vero cells, Shiga toxin protein synthesis inhibition reporter; inhibition, % at 38.7 µM; 290,000 compounds, 9.2% hits; AID 2315; in the data active = inhibition mostly above about 28%, no sharp cut-off; inactive = mostly below about 43%; note: 0% is about no effect
CHX counter-1 = affects cycloheximide protein synthesis inhibition readout, counter-screen; cell reporter, cycloheximide protein synthesis inhibition counterscreen; 300,000 compounds, 12% hits; max response, %; AID 2314; in the data active = max response mostly above about 13%, no sharp cut-off; inactive = mostly below about 14%; note: read at 38.3 µM for the half of the compounds with a filed dose; 0% is about no effect
Giardia FBPA inh = blocks Giardia fructose-bisphosphate aldolase activity; Potency, µM (titrated, usually from 59.6 µM), for inactives: at the highest dose activity, negative = inhibition, most hits filed as inhibitors; AID 2451; 290,000 compounds, 0.71% hits; A8B2U2; purified Giardia FBPA; note: potency is the fitted concentration of half-maximal effect; % is set by controls: 0 for no effect and ±100 for the full control effect; nearly all actives have a fitted effect of over 55% in size
Target sequence (A8B2U2 whole entry, looked up): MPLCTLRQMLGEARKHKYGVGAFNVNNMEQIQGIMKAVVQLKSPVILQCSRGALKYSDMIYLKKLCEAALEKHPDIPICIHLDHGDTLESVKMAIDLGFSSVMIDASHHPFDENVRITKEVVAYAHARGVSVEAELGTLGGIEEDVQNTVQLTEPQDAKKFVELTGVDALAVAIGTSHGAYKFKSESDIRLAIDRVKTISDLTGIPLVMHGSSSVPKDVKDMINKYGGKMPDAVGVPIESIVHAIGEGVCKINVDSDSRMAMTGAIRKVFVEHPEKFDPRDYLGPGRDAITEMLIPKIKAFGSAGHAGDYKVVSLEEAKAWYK
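Giardia FBPA (40 nM reagent) was preincubated 10 min at RT with compound (up to 57.5 uM final), then substrate plus GAPDH/TPI/NAD/arsenate coupling system with diaphorase/resazurin was added; resorufin fluorescence (525/598 nm) was read after 20 min.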
Tb PYK inh = T. brucei pyruvate kinase inhibition | 410,000 compounds, 0.12% hits | Q57TT1 | TbPYK enzyme, Kinase-Glo Plus ATP luminescence, 45 min | Potency, µM (top dose mostly 76.8 µM), for the others: top-dose activity, negative = inhibition, actives largely listed as inhibitors; note: potency is the fitted concentration of half-maximal effect; % is set by controls: 0 for no effect and ±100 for the full control effect; nearly all actives have a fitted effect of over 50% in size
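ADP (130 uM final) triggers the TbPYK reaction after compound addition; incubation is 45 min at room temperature. Kinase-Glo Plus is then added and luminescence imaged. Normalized data are fitted to concentration-effect curves.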
Sm TGR inh = blocks Schistosoma mansoni thioredoxin glutathione reductase; Potency, µM (doses to about 114 µM), inactives show at the top dose activity change, negative = inhibition, usual class: inhibitors; AID 485364; Q962Y6; 360,000 compounds, 3% hits; purified TGR, DTNB reduction, TNB absorbance 405 nm; note: potency is the fitted concentration of half-maximal effect; % is set by controls: 0 for no effect and ±100 for the full control effect; nearly all actives have a fitted effect of over 60% in size
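TGR 20 nM + NADPH 100 uM (dispensed conc.), cpd preinc 15 min RT; start with NADPH (500 uM addition) then DTNB (15 mM addition). Kinetic TNB absorbance, 405 nm filter. Four-parameter Hill fit across titration.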
LmPK inhibitor = inhibitors of Leishmania mexicana pyruvate kinase; AID 1721; Q27686; purified LmPK, Kinase-Glo ATP luminescence, 1 h; 290,000 compounds, 0.37% hits; Potency, µM (series often up to 57.5 µM), for the others: top-dose activity change, negative = inhibition, hits mostly inhibitors; note: potency is the fitted concentration of half-maximal effect; % is set by controls: 0 for no effect and ±100 for the full control effect
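0.1 nM LmPK, 0.5 mM PEP, 0.1 mM ADP; 50 mM imidazole pH 7.2, 7 mM MgCl2, 50 mM KCl; 1 h RT. Kinase-Glo luminescence readout, normalized to no-enzyme (full inhibition) and uninhibited wells.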
CHX counter-2 = affects protein synthesis reporter in cycloheximide counter-screen; shares compounds with Shiga toxin inh; Cycloheximide counterscreen, protein synthesis reporter, Shiga toxin assay; Potency, µM (series often up to 38.3 µM), for the others: at the top dose activity (activation), most hits filed as activators; 510 compounds, 3% hits; AID 2318; calls by dose curve; note: potency is the fitted concentration of half-maximal effect; 0% is about no effect
Numbers without * were called inactive; [ ] = remark or other dose. Unless noted, calls come from the whole dose curve; as a rule, active = well fitted curve in the direction sought with a large enough effect; inconclusive = small, poorly fitted or top-dose-only effect, or another doubt; inactive = no such curve, though single readings can be large; an effect the other way counts as inactive or inconclusive.

For COC(=O)c1ccc(C(=O)OC)c(NC(=O)c2c(-c3ccccc3)c(-c3ccccc3)nn(C)c2=O)c1 the results were Tb PYK inh -0.8% and Sm TGR inh 4.3%.
Screening CS(=O)(=O)N1CCC2(CC1)CN(c1ccccn1)C2 returned Giardia FBPA inh 4.5% and Tb PYK inh 0.1%.
Screening CN(Cc1nc(-c2ccccn2)no1)S(=O)(=O)c1ccc(Br)cc1 returned Shiga toxin inh 11.5, CHX counter-1 2.7, Giardia FBPA inh 3.2%, Tb PYK inh -11.8%, Sm TGR inh 9.1% and LmPK inhibitor -0.1%.
Cc1nc(-c2ccccc2)sc1C1(C)CC(c2cccc([N+](=O)[O-])c2)=NO1 (stereo not drawn) was read as Shiga toxin inh 30.1*, CHX counter-1 1.2, Giardia FBPA inh 4.8%, Tb PYK inh 1.5%, Sm TGR inh -5.8%, LmPK inhibitor -8.4% and CHX counter-2 1.1%.
Screening N#C/C(=C(/O)COc1ccccc1)c1nc2ccccc2s1 returned Shiga toxin inh -18.4, CHX counter-1 -2.6, Giardia FBPA inh 11.4%, Tb PYK inh -1.7%, Sm TGR inh 1.7% and LmPK inhibitor -1.2%.
Screening Cc1nnc(NC(=O)C2COc3ccccc3O2)s1 (stereo not drawn) returned Shiga toxin inh 98.8*, CHX counter-1 14.8, Giardia FBPA inh 7.2%, Tb PYK inh -1.5%, Sm TGR inh -3.3%, LmPK inhibitor -27.0% and CHX counter-2 inconclusive.
Screening COC(=O)c1ccc(NC(=O)Cc2ccc(F)cc2)cc1 returned Shiga toxin inh 151.3*, CHX counter-1 13.6, Giardia FBPA inh -1.2%, Tb PYK inh 1.5%, Sm TGR inh 8.3%, LmPK inhibitor -2.6% and CHX counter-2 inconclusive.
Cc1cc(C)cc(NC(=O)C2CCC(CNC(=O)[C@@H]3Cc4ccccc4CN3)CC2)c1 (stereo partly drawn) was read as Shiga toxin inh 2.1, CHX counter-1 -4.1, Giardia FBPA inh -19.0%, Tb PYK inh -2.5%, Sm TGR inh -2.1% and LmPK inhibitor 6.5%.
Cc1ccc2[nH]c(=O)c(CN(CCCN3CCOCC3)C(=O)Nc3ccc(Cl)cc3)cc2c1 was read as Shiga toxin inh 48.0*, CHX counter-1 8.8, Giardia FBPA inh 4.2%, Tb PYK inh -2.2%, LmPK inhibitor 0.1% and CHX counter-2 -0.3%.
COC(=O)c1cc(C)nc2c1c(=O)nc(SCc1cccc(C)c1)n2C1CC1 was read as Tb PYK inh -0.6% and Sm TGR inh 5.4%.
`CCCNC(=O)OC[C@@H]1O[C@H](CCO/N=C\[C@@H](C)[C@H](OCc2ccccc2)C(C)C)C=C[C@@H]1Oc1ccc(OC)cc1` gave Giardia FBPA inh -1.0%[12.9 µM].
For Cc1cc(C)n(-c2ccc(C(=O)NCc3ccc4c(c3)OCO4)cc2)n1 the results were Shiga toxin inh -14.5, CHX counter-1 -5.2, Giardia FBPA inh -10.0%, Tb PYK inh 5.6%, Sm TGR inh -2.1% and LmPK inhibitor -4.3%.
For O=C(NCC(=O)N1CCCC1)c1ccc(Br)cc1 the results were Shiga toxin inh 82.6, CHX counter-1 9.9, Giardia FBPA inh 3.2%, Tb PYK inh 4.2%, Sm TGR inh 1.2% and LmPK inhibitor 5.2%.
CCOc1ccc2nc(NC(=O)CN3CCN(c4ccccn4)CC3)sc2c1 was read as Shiga toxin inh 55.7*, CHX counter-1 13.5, Giardia FBPA inh -10.1%, Tb PYK inh 0.0%, Sm TGR inh 2.4%, LmPK inhibitor 6.8% and CHX counter-2 3.7%.
`CSc1ccccc1OCc1cc(C(=O)NCCCc2ccccc2)no1` gave Shiga toxin inh 33.0, CHX counter-1 5.8, Giardia FBPA inh -1.3%, Tb PYK inh -4.2%, Sm TGR inh -12.8% and LmPK inhibitor -1.3%.
Screening Cc1ccc(CSC(Nc2ccc(F)cc2)=C(C#N)C#N)cc1 returned Shiga toxin inh 21.5*, CHX counter-1 1.1, Giardia FBPA inh -11.3%, Tb PYK inh -14.6%, Sm TGR inh -3.4%, LmPK inhibitor 0.5% and CHX counter-2 0.5%.
Screening COc1ccc(/C=C2\Oc3ccccc3C2=O)cc1 returned Tb PYK inh -12.7%.
`CCOC(=O)C1CCN(C(=O)CCCn2nc(C)c3c(C)n(-c4ccc(C)cc4)nc3c2=O)CC1` gave Shiga toxin inh -5.5, CHX counter-1 -1.6, Giardia FBPA inh -10.4%, Tb PYK inh 5.2%, Sm TGR inh 9.0% and LmPK inhibitor 6.2%.
For CCOCCCNC(=O)C(=O)Nc1c2c(nn1-c1ccc(OC)cc1)CSC2 the results were Tb PYK inh 0.0% and Sm TGR inh -2.1%.
`COc1ccc(Cn2nnnc2C(C(C)C)N(Cc2ccco2)Cc2cccs2)cc1` (stereo not drawn) gave Shiga toxin inh 44.3*, CHX counter-1 7.5, Giardia FBPA inh 2.8%, Tb PYK inh 5.8%, Sm TGR inh -30.9%, LmPK inhibitor 2.8% and CHX counter-2 0.4%.
Screening Cc1ccc(NC(=O)CCn2c(=O)c3cccn3c3ccccc32)cc1Cl returned Tb PYK inh 6.6% and Sm TGR inh 8.8%.
`Cc1noc(C)c1C(=O)Nc1ccc2c(c1)CCC2` gave Shiga toxin inh 73.2*, CHX counter-1 8.3, Giardia FBPA inh 5.7%, Tb PYK inh 3.3%, Sm TGR inh 0.0%, LmPK inhibitor -1.1% and CHX counter-2 -2.1%.
For COc1ccc(NC(=O)CN(C)S(=O)(=O)c2ccc(Br)s2)cc1OC the results were Shiga toxin inh 34.5*, CHX counter-1 2.5, Giardia FBPA inh -1.7%, Tb PYK inh 0.0%, Sm TGR inh -0.8%, LmPK inhibitor 3.2% and CHX counter-2 1.2%.
For Cc1ccc(CNC(=O)c2cc(COc3c(F)cccc3F)on2)s1 the results were Shiga toxin inh 20.6, CHX counter-1 -0.2, Giardia FBPA inh 4.7%, Tb PYK inh -7.1%, Sm TGR inh 0.0% and LmPK inhibitor -3.8%.
For Cc1cc(SCC(=O)NCc2ccc(Cl)cc2)nc(=O)[nH]1 the results were Tb PYK inh 4.5% and Sm TGR inh 6.9%.
For O=C(Nc1ccc(Cl)cc1)C1CCN(C(=O)c2cccs2)CC1 the results were Shiga toxin inh 103.9*, CHX counter-1 -3.5, Giardia FBPA inh -7.4%, Tb PYK inh -0.7%, Sm TGR inh 0.7%, LmPK inhibitor 5.0% and CHX counter-2 -4.9%.
Screening C=Cc1ccc(Cn2c(=O)n(CCCOC)c(=O)c3sccc32)cc1 returned Shiga toxin inh -1.4, CHX counter-1 5.2, Giardia FBPA inh -4.3%, Tb PYK inh 0.0%, Sm TGR inh -22.0% and LmPK inhibitor -0.6%.
